# Test results taken from article PMC8384837, “Expanding the binding specificity for RNA recognition by a PUF domain”.
# How the values were obtained:
# Assay in all cases: yeast three-hybrid, YBZ-1, SC-Leu-His + 0.5 mM 3-AT, 4 days
# Conditions in all cases: tags: N-Gal4 AD-HA kept; label: inside an RPR1-promoter hybrid RNA with tandem MS2 sites; ssRNA
# [1] = target: PUM1 PUF domain R3-EFG (Homo sapiens, UniProt Q14671 828-1176, C935E;R936F;Q939G)
# Procedure, shortened: (§1)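 The interaction score is the log change in how often each variant appears, from input to selection. Frequencies came from PCR-amplified, Illumina-sequenced repeat regions of Pumilio-1 PUF domain libraries grown in strain YBZ-1 (LexA–MS2 coat fusion, HIS3 reporter) alongside matching RNA elements. Input plates were SC-Leu and selection plates were SC-Leu-His + 0.5 mM 3-AT, each for four days, and the log2 calculation used a pseudocount of 1 where a variant was absent.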
# [2] = target: PUM1 PUF domain R3-SWL (Homo sapiens, UniProt Q14671 828-1176, C935S;R936W;Q939L)
# Procedure, shortened: as §1
# [3] = target: PUM1 PUF domain R2-KCA (Homo sapiens, UniProt Q14671 828-1176, N899K;Y900C;Q903A)
# Procedure, shortened: as §1
# [4] = target: PUM1 PUF domain R2-EWA (Homo sapiens, UniProt Q14671 828-1176, N899E;Y900W;Q903A)
# Procedure, shortened: as §1
# [5] = target: PUM1 PUF domain R8-KFG (Homo sapiens, UniProt Q14671 828-1176, N1122K;Y1123F;Q1126G)
# Procedure, shortened: as §1
# [6] = target: PUM1 PUF domain R5-DHK (Homo sapiens, UniProt Q14671 828-1176, C1007D;R1008H;Q1011K)
# Procedure, shortened: as §1
# [7] = target: PUM1 PUF domain R5-VYY (Homo sapiens, UniProt Q14671 828-1176, C1007V;R1008Y;Q1011Y)
# Procedure, shortened: as §1
# [8] = target: T1, PUM1 PUF domain R6-CWA (Homo sapiens, UniProt Q14671 828-1176, N1043C;Y1044W;Q1047A)
# T1 sequence: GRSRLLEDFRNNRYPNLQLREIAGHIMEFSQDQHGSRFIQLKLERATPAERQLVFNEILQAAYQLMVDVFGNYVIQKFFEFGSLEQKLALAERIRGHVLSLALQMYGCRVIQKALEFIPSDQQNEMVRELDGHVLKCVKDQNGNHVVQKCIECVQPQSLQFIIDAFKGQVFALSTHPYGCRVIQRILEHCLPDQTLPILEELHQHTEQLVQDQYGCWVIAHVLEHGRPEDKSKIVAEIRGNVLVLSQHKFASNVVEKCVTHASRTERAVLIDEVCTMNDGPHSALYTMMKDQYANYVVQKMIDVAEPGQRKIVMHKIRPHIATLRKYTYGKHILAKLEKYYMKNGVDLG
# Procedure, shortened: as §1
# [9] = target: PUM1 PUF domain R8-TYC (Homo sapiens, UniProt Q14671 828-1176, N1122T;Q1126C)
# Procedure, shortened: as §1
# [10] = target: PUM1 PUF domain R1-RCM (Homo sapiens, UniProt Q14671 828-1176, S863R;R864C;Q867M)
# Procedure, shortened: as §1
# PUM1 PUF domain R2-KCA, sequence (Q14671 828-1176 N899K/Y900C/Q903A): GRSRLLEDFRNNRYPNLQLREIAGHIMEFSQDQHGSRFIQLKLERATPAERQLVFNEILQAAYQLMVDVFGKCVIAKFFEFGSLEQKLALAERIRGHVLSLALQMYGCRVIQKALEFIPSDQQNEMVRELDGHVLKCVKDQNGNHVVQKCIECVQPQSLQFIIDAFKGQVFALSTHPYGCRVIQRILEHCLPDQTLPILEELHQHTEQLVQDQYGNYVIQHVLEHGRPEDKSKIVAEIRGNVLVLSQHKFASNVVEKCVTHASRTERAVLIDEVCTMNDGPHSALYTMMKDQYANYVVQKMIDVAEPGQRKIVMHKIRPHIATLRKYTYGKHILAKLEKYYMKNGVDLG
# PUM1 PUF domain R8-TYC, sequence (Q14671 828-1176 N1122T/Q1126C): as the sequence (Q14671 828-1176 N899K/Y900C/Q903A) above, with K72N, C73Y, A76Q, N295T, Q299C counted along it
sequence,measurement,setting,value
GGCUAGAACUAGUGGAUCCCCCGGCGCCCGGCGGCUCGAGCCCGGGUAAGUGUAAUUAGUCUGCAUGCCGCCGGGCGCCAUGCCUGCAGGUCGACUCUAGAAAACAUG,binding signal,[1],3.8 log2 enrichment (interaction score)
same,binding signal,[2],1.78 log2 enrichment (interaction score)
GGCUAGAACUAGUGGAUCCCCCGGCGCCCGGCGGCUCGAGCCCGGGUAAGUGUAAAGAGUCUGCAUGCCGCCGGGCGCCAUGCCUGCAGGUCGACUCUAGAAAACAUG,binding signal,[3],3.39 log2 enrichment (interaction score)
same,binding signal,[4],2.1 log2 enrichment (interaction score)
GGCUAGAACUAGUGGAUCCCCCGGCGCCCGGCGGCUCGAGCCCGGGUAAGGGUAAAUAGUCUGCAUGCCGCCGGGCGCCAUGCCUGCAGGUCGACUCUAGAAAACAUG,binding signal,[5],4.73 log2 enrichment (interaction score)
GGCUAGAACUAGUGGAUCCCCCGGCGCCCGGCGGCUCGAGCCCGGGUAAGUGUAAAAAGUCUGCAUGCCGCCGGGCGCCAUGCCUGCAGGUCGACUCUAGAAAACAUG,binding signal,[4],5.74 log2 enrichment (interaction score)
GGCUAGAACUAGUGGAUCCCCCGGCGCCCGGCGGCUCGAGCCCGGGUAAGUGUAAGUAGUCUGCAUGCCGCCGGGCGCCAUGCCUGCAGGUCGACUCUAGAAAACAUG,binding signal,[1],4.12 log2 enrichment (interaction score)
GGCUAGAACUAGUGGAUCCCCCGGCGCCCGGCGGCUCGAGCCCGGGUAAGUGUAAAUAGUCUGCAUGCCGCCGGGCGCCAUGCCUGCAGGUCGACUCUAGAAAACAUG,binding signal,[1],4.8 log2 enrichment (interaction score)
same,binding signal,[6],2.94 log2 enrichment (interaction score)
same,binding signal,[7],2.98 log2 enrichment (interaction score)
same,binding signal,[2],3.24 log2 enrichment (interaction score)
same,binding signal,[8],4.17 log2 enrichment (interaction score)
same,binding signal,[5],6.69 log2 enrichment (interaction score)
GGCUAGAACUAGUGGAUCCCCCGGCGCCCGGCGGCUCGAGCCCGGGUAAGCGUAAAUAGUCUGCAUGCCGCCGGGCGCCAUGCCUGCAGGUCGACUCUAGAAAACAUG,binding signal,[9],2.53 log2 enrichment (interaction score)
same,binding signal,[5],2.54 log2 enrichment (interaction score)
GGCUAGAACUAGUGGAUCCCCCGGCGCCCGGCGGCUCGAGCCCGGGUAAGUGUAAAUGGUCUGCAUGCCGCCGGGCGCCAUGCCUGCAGGUCGACUCUAGAAAACAUG,binding signal,[10],0.08 log2 enrichment (interaction score)
GGCUAGAACUAGUGGAUCCCCCGGCGCCCGGCGGCUCGAGCCCGGGUAAGUGUAACUAGUCUGCAUGCCGCCGGGCGCCAUGCCUGCAGGUCGACUCUAGAAAACAUG,binding signal,[1],2.94 log2 enrichment (interaction score)
GGCUAGAACUAGUGGAUCCCCCGGCGCCCGGCGGCUCGAGCCCGGGUAAGUGUAAAUCGUCUGCAUGCCGCCGGGCGCCAUGCCUGCAGGUCGACUCUAGAAAACAUG,binding signal,[10],2.75 log2 enrichment (interaction score)
